Results reported in ChEMBL document CHEMBL1961873, “Compounds: GSK PKIS; Assays: Nanosyn kinase panel” (2012).

Key:
[1] = target: Platelet-derived growth factor receptor beta (Homo sapiens) (UniProt P09619); conditions: at 1 µM;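 note: each value is a mean percent inhibition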
[2] = target: Tyrosine-protein kinase FRK (Homo sapiens) (UniProt P42685); conditions: at 0.1 µM
[3] = target: Tyrosine-protein kinase FRK (Homo sapiens) (UniProt P42685); conditions: at 1 µM
[4] = target: Protein-tyrosine kinase 2-beta (Homo sapiens) (UniProt Q14289); conditions: at 0.1 µM
[5] = target: Protein-tyrosine kinase 2-beta (Homo sapiens) (UniProt Q14289); conditions: at 1 µM
[6] = target: Proto-oncogene tyrosine-protein kinase receptor Ret (Homo sapiens) (UniProt P07949); conditions: at 0.1 µM
[7] = target: Proto-oncogene tyrosine-protein kinase receptor Ret (Homo sapiens) (UniProt P07949); conditions: at 1 µM
[8] = test system: Proto-oncogene tyrosine-protein kinase receptor Ret (Homo sapiens), P07949 [V804L]; conditions: at 0.1 µM
[9] = test system: Proto-oncogene tyrosine-protein kinase receptor Ret (Homo sapiens), P07949 [V804L]; conditions: at 1 µM
[10] = test system: Proto-oncogene tyrosine-protein kinase receptor Ret (Homo sapiens), P07949 [Y791F]; conditions: at 0.1 µM
[11] = test system: Proto-oncogene tyrosine-protein kinase receptor Ret (Homo sapiens), P07949 [Y791F]; conditions: at 1 µM
[12] = target: Macrophage-stimulating protein receptor (Homo sapiens) (UniProt Q04912); conditions: at 0.1 µM
[13] = target: Macrophage-stimulating protein receptor (Homo sapiens) (UniProt Q04912); conditions: at 1 µM
[14] = target: Proto-oncogene tyrosine-protein kinase ROS (Homo sapiens) (UniProt P08922); conditions: at 0.1 µM
[15] = target: Proto-oncogene tyrosine-protein kinase ROS (Homo sapiens) (UniProt P08922); conditions: at 1 µM
[16] = target: Proto-oncogene tyrosine-protein kinase Src (Homo sapiens) (UniProt P12931); conditions: at 0.1 µM
[17] = target: Proto-oncogene tyrosine-protein kinase Src (Homo sapiens) (UniProt P12931); conditions: at 1 µM
[18] = target: Tyrosine-protein kinase Srms (Homo sapiens) (UniProt Q9H3Y6); conditions: at 0.1 µM
[19] = target: Tyrosine-protein kinase Srms (Homo sapiens) (UniProt Q9H3Y6); conditions: at 1 µM
[20] = target: Tyrosine-protein kinase SYK (Homo sapiens) (UniProt P43405); conditions: at 0.1 µM;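 note: reported percentages are mean inhibition values for SYK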

Macrophage-stimulating protein receptor (Homo sapiens), sequence (Q04912 25-304 limits assumed): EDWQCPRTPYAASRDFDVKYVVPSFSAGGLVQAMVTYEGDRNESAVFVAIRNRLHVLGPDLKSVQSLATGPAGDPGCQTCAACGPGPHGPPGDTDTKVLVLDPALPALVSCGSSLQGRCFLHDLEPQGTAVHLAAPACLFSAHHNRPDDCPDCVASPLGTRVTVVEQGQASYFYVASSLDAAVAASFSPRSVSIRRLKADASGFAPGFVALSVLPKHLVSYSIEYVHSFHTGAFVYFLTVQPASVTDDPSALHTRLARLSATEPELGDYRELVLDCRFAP
Macrophage-stimulating protein receptor (Homo sapiens), sequence (Q04912 310-1400 limits assumed): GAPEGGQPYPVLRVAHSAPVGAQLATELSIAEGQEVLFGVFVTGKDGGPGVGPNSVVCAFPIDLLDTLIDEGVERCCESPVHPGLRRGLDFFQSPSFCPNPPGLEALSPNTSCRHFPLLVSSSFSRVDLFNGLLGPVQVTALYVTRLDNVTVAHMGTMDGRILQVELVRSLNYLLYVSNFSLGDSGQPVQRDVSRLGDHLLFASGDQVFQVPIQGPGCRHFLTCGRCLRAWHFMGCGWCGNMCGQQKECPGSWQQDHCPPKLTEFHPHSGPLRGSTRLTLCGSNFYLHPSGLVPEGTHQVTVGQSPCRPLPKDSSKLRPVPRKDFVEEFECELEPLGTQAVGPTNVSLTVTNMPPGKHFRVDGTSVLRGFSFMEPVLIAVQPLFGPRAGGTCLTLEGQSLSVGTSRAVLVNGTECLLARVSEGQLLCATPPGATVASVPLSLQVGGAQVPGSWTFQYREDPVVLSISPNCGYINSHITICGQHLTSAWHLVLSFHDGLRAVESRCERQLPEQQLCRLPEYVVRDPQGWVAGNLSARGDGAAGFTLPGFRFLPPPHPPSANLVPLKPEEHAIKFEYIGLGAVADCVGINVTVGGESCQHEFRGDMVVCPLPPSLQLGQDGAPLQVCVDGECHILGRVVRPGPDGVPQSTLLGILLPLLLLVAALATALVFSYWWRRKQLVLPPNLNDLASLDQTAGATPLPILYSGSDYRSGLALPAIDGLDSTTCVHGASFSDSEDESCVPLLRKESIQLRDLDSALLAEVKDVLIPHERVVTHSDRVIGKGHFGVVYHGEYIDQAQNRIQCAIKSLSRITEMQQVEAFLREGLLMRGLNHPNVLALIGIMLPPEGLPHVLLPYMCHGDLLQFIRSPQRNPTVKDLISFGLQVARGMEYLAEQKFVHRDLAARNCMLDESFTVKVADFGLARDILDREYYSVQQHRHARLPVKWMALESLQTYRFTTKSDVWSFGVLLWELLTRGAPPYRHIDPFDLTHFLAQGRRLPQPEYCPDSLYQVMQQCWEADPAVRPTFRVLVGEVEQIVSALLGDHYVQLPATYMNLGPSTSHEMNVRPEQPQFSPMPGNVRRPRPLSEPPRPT
Proto-oncogene tyrosine-protein kinase receptor Ret (Homo sapiens), sequence (P07949 whole entry): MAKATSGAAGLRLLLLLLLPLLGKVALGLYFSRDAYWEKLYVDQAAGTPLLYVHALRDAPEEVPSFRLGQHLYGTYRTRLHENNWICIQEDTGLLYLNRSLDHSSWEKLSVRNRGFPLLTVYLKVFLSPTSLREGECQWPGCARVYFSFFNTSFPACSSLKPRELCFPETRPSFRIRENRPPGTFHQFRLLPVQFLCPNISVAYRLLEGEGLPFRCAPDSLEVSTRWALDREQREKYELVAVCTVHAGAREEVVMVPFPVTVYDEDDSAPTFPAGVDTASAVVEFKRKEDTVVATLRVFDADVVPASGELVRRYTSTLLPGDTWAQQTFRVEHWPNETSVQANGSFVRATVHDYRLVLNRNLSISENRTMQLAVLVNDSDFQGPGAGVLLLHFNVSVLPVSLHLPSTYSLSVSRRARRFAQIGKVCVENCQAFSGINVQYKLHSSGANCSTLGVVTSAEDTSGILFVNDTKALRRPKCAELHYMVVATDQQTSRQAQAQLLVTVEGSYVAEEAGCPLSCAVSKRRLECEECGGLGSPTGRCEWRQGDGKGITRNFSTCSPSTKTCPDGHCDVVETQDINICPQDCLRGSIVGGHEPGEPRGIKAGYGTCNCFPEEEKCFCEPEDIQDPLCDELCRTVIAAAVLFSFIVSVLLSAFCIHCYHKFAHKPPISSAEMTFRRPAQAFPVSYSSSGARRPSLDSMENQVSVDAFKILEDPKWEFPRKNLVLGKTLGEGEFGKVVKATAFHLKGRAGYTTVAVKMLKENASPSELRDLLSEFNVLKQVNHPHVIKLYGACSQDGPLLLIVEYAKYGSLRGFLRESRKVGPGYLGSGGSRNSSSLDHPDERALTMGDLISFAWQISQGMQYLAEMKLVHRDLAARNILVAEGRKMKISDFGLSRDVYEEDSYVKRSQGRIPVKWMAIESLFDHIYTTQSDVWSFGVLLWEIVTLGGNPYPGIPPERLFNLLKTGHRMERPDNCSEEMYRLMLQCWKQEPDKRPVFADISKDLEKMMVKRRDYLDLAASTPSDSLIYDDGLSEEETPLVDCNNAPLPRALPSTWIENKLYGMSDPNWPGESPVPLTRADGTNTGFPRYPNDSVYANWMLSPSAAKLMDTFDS
Proto-oncogene tyrosine-protein kinase Src (Homo sapiens), sequence (P12931 2-536 limits assumed): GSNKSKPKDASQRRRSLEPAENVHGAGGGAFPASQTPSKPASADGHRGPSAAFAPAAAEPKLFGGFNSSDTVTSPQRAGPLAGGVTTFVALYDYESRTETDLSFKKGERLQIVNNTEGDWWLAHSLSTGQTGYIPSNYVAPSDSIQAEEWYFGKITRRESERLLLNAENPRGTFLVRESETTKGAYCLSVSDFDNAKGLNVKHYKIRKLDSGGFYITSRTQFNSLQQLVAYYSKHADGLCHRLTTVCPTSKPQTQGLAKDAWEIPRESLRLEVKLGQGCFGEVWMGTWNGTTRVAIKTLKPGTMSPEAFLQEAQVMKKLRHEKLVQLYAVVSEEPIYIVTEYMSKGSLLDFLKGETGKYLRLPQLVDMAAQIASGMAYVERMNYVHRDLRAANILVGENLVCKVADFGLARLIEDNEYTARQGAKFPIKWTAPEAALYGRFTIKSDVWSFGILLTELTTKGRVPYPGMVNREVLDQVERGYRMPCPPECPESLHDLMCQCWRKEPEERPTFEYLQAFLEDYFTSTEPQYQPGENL
Tyrosine-protein kinase FRK (Homo sapiens), sequence (P42685 whole entry): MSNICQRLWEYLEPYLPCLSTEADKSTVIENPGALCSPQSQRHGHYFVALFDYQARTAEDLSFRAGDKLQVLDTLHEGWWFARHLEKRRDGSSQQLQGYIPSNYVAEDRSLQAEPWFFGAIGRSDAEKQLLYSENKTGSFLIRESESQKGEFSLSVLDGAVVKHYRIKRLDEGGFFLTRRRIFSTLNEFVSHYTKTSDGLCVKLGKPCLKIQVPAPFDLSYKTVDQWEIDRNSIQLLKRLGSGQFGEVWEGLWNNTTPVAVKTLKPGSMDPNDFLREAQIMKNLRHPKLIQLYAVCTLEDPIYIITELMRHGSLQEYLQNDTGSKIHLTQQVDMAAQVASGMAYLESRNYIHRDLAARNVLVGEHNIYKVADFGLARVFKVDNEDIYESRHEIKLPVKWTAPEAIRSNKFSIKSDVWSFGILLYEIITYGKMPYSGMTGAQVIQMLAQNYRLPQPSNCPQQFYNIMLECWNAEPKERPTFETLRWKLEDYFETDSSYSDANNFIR
Tyrosine-protein kinase Srms (Homo sapiens), sequence (Q9H3Y6 whole entry): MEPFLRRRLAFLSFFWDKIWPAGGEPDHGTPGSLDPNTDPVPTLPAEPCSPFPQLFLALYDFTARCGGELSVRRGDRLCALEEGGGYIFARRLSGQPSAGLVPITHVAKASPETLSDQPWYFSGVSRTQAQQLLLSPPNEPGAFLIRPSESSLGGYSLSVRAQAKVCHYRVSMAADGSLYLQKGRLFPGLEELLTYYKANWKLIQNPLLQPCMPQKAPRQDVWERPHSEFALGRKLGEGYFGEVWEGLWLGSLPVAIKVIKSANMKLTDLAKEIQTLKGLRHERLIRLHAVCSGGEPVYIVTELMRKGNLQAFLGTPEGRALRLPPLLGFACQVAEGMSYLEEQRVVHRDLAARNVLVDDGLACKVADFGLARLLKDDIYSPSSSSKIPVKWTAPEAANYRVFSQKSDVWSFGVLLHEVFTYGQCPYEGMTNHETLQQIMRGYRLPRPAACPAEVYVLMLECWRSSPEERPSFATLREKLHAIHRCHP
Proto-oncogene tyrosine-protein kinase receptor Ret (Homo sapiens), P07949 [V804L], sequence (P07949 whole entry V804L): as the sequence (P07949 whole entry) above, with V804L counted along it
Proto-oncogene tyrosine-protein kinase receptor Ret (Homo sapiens), P07949 [Y791F], sequence (P07949 whole entry Y791F): as the sequence (P07949 whole entry) above, with Y791F counted along it

| SMILES | inhibition [1] [%] | inhibition [2] [%] | inhibition [3] [%] | inhibition [4] [%] | inhibition [5] [%] | inhibition [6] [%] | inhibition [7] [%] | inhibition [8] [%] | inhibition [9] [%] | inhibition [10] [%] | inhibition [11] [%] | inhibition [12] [%] | inhibition [13] [%] | inhibition [14] [%] | inhibition [15] [%] | inhibition [16] [%] | inhibition [17] [%] | inhibition [18] [%] | inhibition [19] [%] | inhibition [20] [%] |
| --- | --- | --- | --- | --- | --- | --- | --- | --- | --- | --- | --- | --- | --- | --- | --- | --- | --- | --- | --- | --- |
| CCS(=O)(=O)c1ccc(OC)c(Nc2ncc(-c3ccccc3Cl)o2)c1 | 28 | 0.68 | 4.99 | 6.54 | 45.2 | 4 | 8.62 | 3.06 | 21.2 | 2.23 | 9.6 | -3.54 | 8.49 | -1.24 | 4.38 | 4.44 | 23.4 | 2.76 | 3.31 | -0.36 |
| COc1ccc(-c2ccc3c(NC(=O)C4CC4)n[nH]c3n2)cc1 | 5.91 | 0.53 | -0.31 | 0.18 | 6.52 | 0.65 | 1.93 | 6.95 | 9.13 | 0.39 | 9.16 | 6.88 | 2.2 | 2.06 | 3.33 | 7.63 | 4.36 | -2.79 | 2.08 | 0.08 |
| CCN(CC)Cc1ccc(Nc2nccc(-c3cnn4ncccc34)n2)cc1 | 71.8 | 2.63 | 3.76 | 24.8 | 81.3 | 4.61 | 12.8 | 2.46 | 16.3 | 5.39 | 18.2 | 4.89 | 22.4 | 34.5 | 70.5 | 10.3 | 38.2 | -1.32 | 0.74 | 1.59 |
| Cc1ccc(NC(=O)c2ccoc2)cc1-c1ccc(C(=O)NCC2CC2)cc1 | -0.8 | 0.1 | 2.51 | 0.3 | -0.07 | 5.24 | 0.04 | 1.71 | 2.38 | 1.45 | 4.03 | -2.83 | -3.5 | 0.21 | -0.03 | 5.81 | 4.32 | -1.74 | -2.77 | -1.35 |
| O=C(Nc1n[nH]c2nc(-c3ccc(O)cc3)c(Br)cc12)C1CC1 | 41.3 | 14.7 | 2.41 | 9.91 | 18.5 | 11.8 | 28.1 | 5.98 | 21 | 12.1 | 36.3 | 2.95 | 6.19 | 5.89 | 11.1 | -2.92 | 20.3 | 2.23 | 17 | -6.1 |
| c1ccc(-c2n[nH]cc2-c2ccnc(-c3ccc(OCCN4CCOCC4)cc3)c2)nc1 | 52.2 | 2.08 | 0.63 | -9.86 | 0.28 | 8.77 | 11.1 | 6.56 | 4.32 | 10 | 12.9 | -5.76 | 3.22 | 7.93 | 11.1 | 1.88 | 4.39 | 4.69 | 3.57 | 11.6 |
| COc1cc(N2CCN(C(C)C)CC2)ccc1Nc1nc(Nc2ccc(F)cc2C(=O)NC[C@@H](O)CO)c2cc[nH]c2n1 | 5.07 | 2.85 | 4.03 | 87.3 | 96.5 | 5.61 | 8.19 | 5.31 | 18.4 | 6.02 | 13.9 | 7.42 | 2.76 | 17.8 | 60 | 3.75 | 9.14 | -2.12 | -0.49 | -1.02 |
| CS(=O)(=O)CCNCc1ccc(-c2ccc3ncnc(Nc4ccc(OCc5ccccc5)c(Br)c4)c3c2)o1 | 7.34 | 2.64 | 3.25 | 3.86 | 10.1 | 7.14 | 4.94 | 2.03 | 4.43 | 9.28 | 15.1 | 4.89 | 6.32 | 4.46 | 10.1 | 6.71 | 6.55 | -0.64 | 2.32 | -1.09 |
| CCS(=O)(=O)c1ccc(OC)c(Nc2ncc(-c3cccc(-c4ccccc4F)c3)o2)c1 | 63.6 | 0.61 | 11.7 | 7.79 | 0.8 | 15.4 | 54.4 | 3.52 | 9.78 | 10.1 | 51.1 | 2.4 | 5.56 | 14.2 | 54.9 | 12.6 | 74.5 | 8.12 | 30.3 | -3.99 |
| COc1cc(Nc2ncc3c(C)nc(-c4cccc(C(F)(F)F)c4)n3n2)cc(OC)c1OC | 38 | 1.36 | 0.31 | 11.8 | 39.6 | 7.14 | 39.1 | 16.7 | 57.4 | 8.01 | 31.8 | -0.28 | 6.04 | 6.64 | 10.5 | 22.6 | 74.4 | 1.58 | 0.29 | -1.19 |
| O=C(Nc1ccc(Oc2ccc3[nH]c(NC(=O)c4ccccc4)nc3c2)cc1)Nc1cc(C(F)(F)F)ccc1F | 31.1 | 1.86 | 2.1 | 5.27 | 14.2 | 62.6 | 90.2 | 25.4 | 78.7 | 38.6 | 87 | 0.56 | 5.31 | 4.24 | 11.4 | 4.33 | 11.2 | 1.78 | 4.56 | -1 |
| FC(F)(F)c1cccc(Nc2nccc(-c3cnn4nc(-c5ccccc5)ccc34)n2)c1 | 37.1 | 1.24 | 0.8 | -1 | 7.77 | 0.18 | 2.88 | 3.76 | 4.5 | 3.91 | 9 | 3.97 | 1.8 | 0.97 | 9.02 | 5.04 | 8.31 | -0.79 | -0.77 | -0.05 |
